# Results published in PubChem BioAssay (Tox21).
# Values joined by “and” are separate entries in the source; they are usually repeats but may differ in a detail not shown here. Equal entries are not always repeated. A structure can be active in one record and inactive in another. Active and inactive are the calls of the source. A call without a number means that no potency is given here. Unless noted, calls come from the whole dose curve; as a rule, active = well fitted curve in the direction sought with a large enough effect in the repeat runs; inconclusive = weak or mixed curves; inactive = no such curve, though single readings can be large; an effect the other way counts as inactive or inconclusive.
# Key:
# [1] = qHTS assay to identify small molecule antagonists of the thyroid receptor (TR) signaling pathway - cell viability counter screen (AID 743064); note: nearly all actives have a fitted effect of over 50% in size; note: potency is the fitted concentration of half-maximal effect
# Method in brief: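 GH3.TRE-Luc cells, 4 h pre-plating; cpd + T3 1 nM final; 37 °C 23.5 h; CellTiter-Fluor 30 min; fluorescence read.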
# [2] = qHTS assay to identify small molecule antagonists of the thyroid receptor (TR) signaling pathway (AID 743065); note: nearly all actives have a fitted effect of over 55% in size; note: potency is the fitted concentration of half-maximal effect
# Method in brief: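 GH3.TRE-Luc rat pituitary cells carrying two TR response elements driving luciferase were plated for 4 h, given compound plus 1 nM T3 (final), and incubated 23.5 h at 37 C. ONE-Glo luminescence measured reporter inhibition; CellTiter-Fluor fluorescence tracked cytotoxicity.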
# [3] = tested on: thyroid hormone receptor (rat, GH3 cells); assay: qHTS assay to identify small molecule agonists of the thyroid receptor (TR) signaling pathway (AID 743066; calls by dose curve)
# [4] = target: Estrogen receptor (Homo sapiens) (UniProt P03372); assay: qHTS assay to identify small molecule antagonists of the estrogen receptor alpha (ER-alpha) signaling pathway (AID 743069; active = well fitted curve in the direction sought with a large enough effect in the signal ratio in the repeat runs, not every such curve was filed as active; inconclusive = weak or mixed curves, or effect the other way; inactive = no such curve, though single readings can be large or run the other way; the % refers to the signal ratio; note: potency is the fitted concentration of half-maximal effect)
# Method in brief: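 A 17beta-estradiol challenge was applied right after compound transfer to ER-alpha-UAS-bla HEK293 cells previously kept in charcoal-stripped serum. Plates stood 18 hr at 37C and 5% CO2; fluorescence was read following 2 hr FRET substrate loading at room temperature.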
# [5] = qHTS assay to identify small molecule antagonists of the estrogen receptor alpha (ER-alpha) signaling pathway - cell viability counter screen (AID 743074; calls by dose curve;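 note: HEK293 cells carrying ER-alpha-UAS-bla reporter stimulated with 17beta-estradiol; nearly all actives have a fitted effect of over 45% in size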)
# [6] = target: Estrogen receptor (Homo sapiens) (UniProt P03372); assay: qHTS assay to identify small molecule agonists of the estrogen receptor alpha (ER-alpha) signaling pathway (AID 743075; calls by dose curve;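 note: HEK293 GripTite cells with ER-alpha and UAS-driven beta-lactamase reporter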)
# [7] = target: Estrogen receptor (Homo sapiens) (UniProt P03372); assay: qHTS assay to identify small molecule agonists of the estrogen receptor alpha (ER-alpha) signaling pathway using the BG1 cell line (AID 743079); note: nearly all actives have a fitted effect of over 20% in size; note: potency is the fitted concentration of half-maximal effect
# [8] = qHTS assay to identify small molecule antagonists of the estrogen receptor alpha (ER-alpha) signaling pathway using the BG1 cell line (AID 743080; calls by dose curve;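 note: BG1 cells stimulated with 17beta-estradiol alongside compound; series mostly up to about 70 µM; nearly all actives have a fitted effect of over 25% in size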)
# Method in brief: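 Endogenous full-length ER-alpha in BG1-Luc-4E2 cells drives a stably integrated 4×ERE luciferase gene; compounds were tested against 17beta-estradiol over 21.5 h, with luminescence and multiplexed viability fluorescence recorded.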
# [9] = qHTS assay to identify small molecule antagonists of the estrogen receptor alpha (ER-alpha) signaling pathway using the BG1 cell line - cell viability counter screen (AID 743081);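 note: compound given together with 17beta-estradiol as the ER stimulus; nearly all actives have a fitted effect of over 45% in size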; note: potency is the fitted concentration of half-maximal effect
# Aromatase (Homo sapiens) = Aromatase (Homo sapiens) (UniProt P11511); assay: qHTS assay to identify aromatase inhibitors (AID 743083); note: series mostly up to about 70 µM; nearly all actives have a fitted effect of over 55% in size
# [10] = qHTS assay to identify aromatase inhibitors - cell viability counter screen (AID 743084);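 note: cells stimulated with testosterone during compound exposure; nearly all actives have a fitted effect of over 55% in size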; note: potency is the fitted concentration of half-maximal effect
# [11] = qHTS assay to identify small molecule that activate the aryl hydrocarbon receptor (AhR) signaling pathway - cell viability counter screen (AID 743086); note: nearly all actives have a fitted effect of over 45% in size; note: potency is the fitted concentration of half-maximal effect
# Method in brief: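 HepG2-AhR-luc (HG2L7.5c1) cells, 4000/well, were preincubated 5 h at 37C, exposed to compound in qHTS format for 24 hr at 37C, then given CellTiter-Fluor for 30 min; viability was read as fluorescence in the reporter wells.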
# [12] = target: Peroxisome proliferator-activated receptor gamma (Homo sapiens) (UniProt P37231); assay: qHTS assay to identify small molecule agonists of the peroxisome proliferator-activated receptor gamma (PPARg) signaling pathway (AID 743094; active = well fitted activation curve with a large enough effect in the signal ratio in the repeat runs, not every such curve was filed as active; inconclusive = weak or mixed curves, or effect the other way; inactive = no such curve, though single readings can be large or run the other way; the % refers to the signal ratio)
# Method in brief: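 Cells from the PPARg UAS-bla HEK293H line are plated and incubated 5 h at 37C. Compounds in DMSO are pinned in and left 17 h at 37C. LiveBLAzer B/G substrate is then added for 1 h at room temperature before fluorescence is measured.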
# [13] = target: Peroxisome proliferator-activated receptor gamma (Homo sapiens) (UniProt P37231); assay: qHTS assay to identify small molecule antagonists of the peroxisome proliferator-activated receptor gamma (PPARg) signaling pathway (AID 743191; calls by dose curve; note: series mostly up to about 63 µM; nearly all actives have a fitted effect of over 30% in size)
# Method in brief: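 GeneBLAzer PPARg UAS-bla HEK293H cells carrying a UAS-driven beta-lactamase reporter were plated at 3000 cells/well, preincubated 5 h at 37C, then given compound for 17 h at 37C; LiveBLAzer B/G FRET substrate was read after 1 h at room temperature.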
# [14] = qHTS assay to identify small molecule antagonists of the peroxisome proliferator-activated receptor gamma (PPARg) signaling pathway - cell viability counter screen (AID 743194); note: nearly all actives have a fitted effect of over 55% in size
# Method in brief: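 PPARg-UAS-bla HEK293H cells were plated, rested 5 h at 37 C, then treated with compounds plus rosiglitazone (50 nM final) for 17 h at 37 C; viability was then read by CellTiter-Glo luminescence after 30 min at room temperature.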
# [15] = qHTS assay for small molecule agonists of the antioxidant response element (ARE) signaling pathway (AID 743202; active = well fitted activation curve with a large enough effect in the signal ratio in the repeat runs, not every such curve was filed as active; inconclusive = weak or mixed curves, or effect the other way; inactive = no such curve, though single readings can be large or run the other way; the % refers to the signal ratio)
# Method in brief: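 Following a 16 h, 37 C exposure of reporter HepG2 cells (ARE-driven beta-lactamase, 2,000 cells/well) to compounds, FRET substrate was applied for 2 h at room temperature and fluorescence intensity recorded.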
# [16] = qHTS assay for small molecule agonists of the antioxidant response element (ARE) signaling pathway - cell viability counter screen (AID 743203; calls by dose curve; note: nearly all actives have a fitted effect of over 55% in size)
# Method in brief: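 Cytotoxicity was tested in parallel with the ARE reporter screen. ARE-bla HepG2 cells were exposed to compounds for 16 hrs, and viability was taken from CellTiter-Glo luminescence.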
# [17] = qHTS assay for small molecule activators of the heat shock response signaling pathway - cell viability counter screen (AID 743209); note: nearly all actives have a fitted effect of over 50% in size
# Method in brief: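 Cytotoxicity counter screen run in parallel with the HSE beta-lactamase reporter, using the same wells. HeLa HSE-bla cells received compound for 5 h at 37 C; ATP-based CellTiter-Glo luminescence was measured after 30 min at room temperature.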
# [18] = qHTS assay for small molecule activators of the heat shock response signaling pathway (AID 743210; active = well fitted activation curve with a large enough effect in the signal ratio in the repeat runs, with a control signal flat, not every such curve was filed as active; inconclusive = weak or mixed curves; the % refers to the signal ratio; note: series mostly up to about 63 µM)
# Method in brief: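 Heat shock element–beta-lactamase HeLa reporter cells; qHTS with compounds for 5 h at 37 C; detection by FRET substrate fluorescence after 2.5 h at RT.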
# [19] = target: Aryl hydrocarbon receptor (Homo sapiens) (UniProt P35869); assay: qHTS assay to identify small molecule that activate the aryl hydrocarbon receptor (AhR) signaling pathway (AID 743085);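 note: HG2L7.5c1 human HepG2 liver cells with stably integrated DRE-driven firefly reporter; series mostly up to about 70 µM; nearly all actives have a fitted effect of over 15% in size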
# Method in brief: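 Luminescence read-out: ONE-Glo reagent, 30 min at room temperature, in HG2L7.5c1 HepG2 reporter cells treated 24 h at 37C. Viability was measured beforehand by CellTiter-Fluor fluorescence after 30 min at 37C.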
# Sequence of Aryl hydrocarbon receptor (Homo sapiens) (P35869 whole entry, looked up): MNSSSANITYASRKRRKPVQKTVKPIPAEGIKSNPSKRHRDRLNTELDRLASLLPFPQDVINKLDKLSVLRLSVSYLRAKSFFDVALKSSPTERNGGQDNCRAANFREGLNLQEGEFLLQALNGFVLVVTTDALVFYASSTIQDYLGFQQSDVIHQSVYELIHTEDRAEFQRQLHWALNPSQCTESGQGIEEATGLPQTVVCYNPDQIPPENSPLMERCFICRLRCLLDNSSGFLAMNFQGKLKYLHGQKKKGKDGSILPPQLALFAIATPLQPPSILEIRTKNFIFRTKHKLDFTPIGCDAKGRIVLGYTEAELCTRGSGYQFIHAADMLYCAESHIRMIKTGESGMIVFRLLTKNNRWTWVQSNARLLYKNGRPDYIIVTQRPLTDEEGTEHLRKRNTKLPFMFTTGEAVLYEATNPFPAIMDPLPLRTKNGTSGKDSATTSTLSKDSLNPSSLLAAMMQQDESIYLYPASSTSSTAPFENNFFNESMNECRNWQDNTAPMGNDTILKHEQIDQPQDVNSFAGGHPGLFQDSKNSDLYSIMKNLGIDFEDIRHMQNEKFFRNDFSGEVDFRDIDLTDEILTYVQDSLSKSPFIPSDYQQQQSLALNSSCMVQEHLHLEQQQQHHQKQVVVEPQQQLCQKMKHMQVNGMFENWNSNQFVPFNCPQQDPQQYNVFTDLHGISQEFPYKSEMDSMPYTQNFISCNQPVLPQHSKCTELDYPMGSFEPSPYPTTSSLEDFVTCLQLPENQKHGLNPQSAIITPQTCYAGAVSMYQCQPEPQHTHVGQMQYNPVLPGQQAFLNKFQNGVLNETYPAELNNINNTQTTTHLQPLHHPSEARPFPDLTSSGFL
# Sequence of Peroxisome proliferator-activated receptor gamma (Homo sapiens) (P37231 whole entry, looked up): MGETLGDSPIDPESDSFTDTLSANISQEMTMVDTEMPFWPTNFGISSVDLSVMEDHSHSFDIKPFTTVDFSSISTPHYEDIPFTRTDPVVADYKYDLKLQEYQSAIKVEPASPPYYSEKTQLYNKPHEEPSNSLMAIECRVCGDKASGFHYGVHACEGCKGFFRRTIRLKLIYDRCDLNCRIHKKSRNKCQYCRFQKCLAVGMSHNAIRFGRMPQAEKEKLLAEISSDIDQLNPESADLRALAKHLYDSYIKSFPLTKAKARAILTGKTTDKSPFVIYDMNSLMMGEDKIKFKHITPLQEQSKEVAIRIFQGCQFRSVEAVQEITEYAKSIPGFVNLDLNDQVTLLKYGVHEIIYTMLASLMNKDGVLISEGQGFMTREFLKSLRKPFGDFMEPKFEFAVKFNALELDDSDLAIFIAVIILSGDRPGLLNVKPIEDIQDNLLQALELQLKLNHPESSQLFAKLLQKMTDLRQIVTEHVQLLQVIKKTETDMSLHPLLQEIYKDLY
# Sequence of Estrogen receptor (Homo sapiens) (P03372 whole entry, looked up): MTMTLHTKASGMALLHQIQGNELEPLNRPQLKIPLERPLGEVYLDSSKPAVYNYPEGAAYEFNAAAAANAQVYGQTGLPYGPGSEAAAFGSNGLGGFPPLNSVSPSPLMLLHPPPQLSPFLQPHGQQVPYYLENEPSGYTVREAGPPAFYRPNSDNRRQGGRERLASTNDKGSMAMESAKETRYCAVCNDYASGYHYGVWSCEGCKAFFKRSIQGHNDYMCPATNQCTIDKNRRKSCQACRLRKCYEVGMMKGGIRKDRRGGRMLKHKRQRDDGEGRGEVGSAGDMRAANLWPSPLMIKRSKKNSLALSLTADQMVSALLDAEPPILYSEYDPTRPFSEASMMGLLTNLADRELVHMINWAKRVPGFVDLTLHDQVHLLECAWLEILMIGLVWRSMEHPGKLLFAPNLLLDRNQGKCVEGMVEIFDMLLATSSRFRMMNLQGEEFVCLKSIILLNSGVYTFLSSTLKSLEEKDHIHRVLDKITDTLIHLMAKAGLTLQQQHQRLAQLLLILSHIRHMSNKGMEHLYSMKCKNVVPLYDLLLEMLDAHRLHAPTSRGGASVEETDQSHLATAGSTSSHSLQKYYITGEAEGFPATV
# Sequence of Aromatase (Homo sapiens) (P11511 whole entry, looked up): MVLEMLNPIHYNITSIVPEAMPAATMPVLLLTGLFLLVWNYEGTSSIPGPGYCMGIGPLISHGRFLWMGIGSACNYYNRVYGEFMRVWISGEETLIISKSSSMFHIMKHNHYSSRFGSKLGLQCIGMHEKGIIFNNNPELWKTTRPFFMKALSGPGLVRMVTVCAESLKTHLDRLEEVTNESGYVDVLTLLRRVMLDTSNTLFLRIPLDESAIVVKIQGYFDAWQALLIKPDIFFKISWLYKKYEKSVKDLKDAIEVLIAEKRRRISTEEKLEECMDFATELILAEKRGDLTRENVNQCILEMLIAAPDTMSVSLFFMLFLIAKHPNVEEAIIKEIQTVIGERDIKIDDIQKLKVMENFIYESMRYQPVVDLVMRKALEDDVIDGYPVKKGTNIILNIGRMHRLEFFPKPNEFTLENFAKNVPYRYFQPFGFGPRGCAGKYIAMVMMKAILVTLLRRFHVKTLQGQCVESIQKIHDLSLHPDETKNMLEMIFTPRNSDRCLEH
SMILES,Potency [1],Potency [2],Potency [3],Potency [4],Potency [5],Potency [6],Potency [7],Potency [8],Potency [9],Potency (Aromatase (Homo sapiens)),Potency [10],Potency [11],outcome [12],Potency [13],Potency [14],Potency [15],Potency [16],Potency [17],outcome [18],Potency [19]
Cc1ccc([N+](=O)[O-])c(C)c1,inactive,inactive,inactive,inactive,inactive,inactive,inactive and 68.6 µM (active),inactive,inactive,inactive,inactive,inactive,inactive,inactive,inactive,inactive,inactive,inactive,inactive,
c1ccc2ncccc2c1,inactive,inactive,inactive,inactive,,inactive,inactive,inactive,inactive,inactive,inactive,inactive,inactive,inactive,inactive,inactive,inactive,,inactive,
CCC/C=C/C=O,inactive,inactive,inactive,inactive,inactive,inactive,inactive,inactive,inactive,inactive,inactive,inactive,inactive,,inactive,inactive,inactive,inactive,inactive,
Cc1ccc(N)c([N+](=O)[O-])c1,inactive,inactive,inactive,inactive,inactive,inactive,38.1 µM (active) and inactive,inactive,inactive,inactive,inactive,inactive,inactive,inactive,inactive,inactive,inactive,inactive,inactive,
O=[Se](O)O,inactive,inactive,inactive,43.7 µM [inconclusive] (active) and inactive,inactive,inactive,inactive,inactive,6.87 µM (active) and inactive,inactive,inactive,27.3 µM (active) and inactive,,,inactive,inactive,inactive,inactive,inactive,
Cc1ccc2c(c1)C(=O)OC2=O,inactive,inactive,inactive,,inactive,,,,inactive,inactive,inactive,inactive,inactive,inactive,inactive,inactive,inactive,inactive,inactive,inactive
OC[C@H]1O[C@@H]2O[C@H]3[C@H](O)[C@@H](O)[C@@H](O[C@H]4[C@H](O)[C@@H](O)[C@@H](O[C@H]5[C@H](O)[C@@H](O)[C@@H](O[C@H]6[C@H](O)[C@@H](O)[C@@H](O[C@H]7[C@H](O)[C@@H](O)[C@@H](O[C@H]1[C@H](O)[C@H]2O)O[C@@H]7CO)O[C@@H]6CO)O[C@@H]5CO)O[C@@H]4CO)O[C@@H]3CO,inactive,inactive,inactive,inactive,inactive,inactive,23.7 µM (active) and inactive,inactive,inactive,inactive,inactive,inactive,inactive,inactive,inactive,inactive,inactive,,inactive,
CCOC(=O)C(C)Oc1ccc(Oc2cnc3cc(Cl)ccc3n2)cc1 (stereo not given),inactive,inactive,inactive,inactive,inactive,inactive,inactive,inactive,inactive,inactive,inactive,inactive,inactive,inactive,inactive,inactive,inactive,inactive,,
C1CN(SSN2CCOCC2)CCO1,67.9 µM (active),60.5 µM (active),inactive,inactive,inactive,inactive,inactive,inactive,inactive,,61.1 µM (active),inactive,inactive,,inactive,inactive,inactive,,,inactive
C=CCNCC=C,inactive,inactive,inactive,inactive,inactive,inactive,inactive,inactive,inactive,inactive,inactive,inactive,inactive,inactive,inactive,inactive,inactive,inactive,inactive,
NCCS(=O)(=O)O,inactive and 28.4 µM (active),inactive,inactive,inactive,inactive,inactive,inactive,inactive,inactive,inactive,inactive,inactive,inactive,inactive,inactive,inactive,inactive,,inactive,
c1ccc2cc3ccccc3cc2c1,inactive,inactive,inactive,,inactive,inactive,,,inactive,inactive,inactive,inactive,inactive,inactive,inactive,inactive,inactive,inactive,,
Cc1ccc(C(C)(C)C)cc1,inactive,inactive,inactive,inactive,inactive,inactive,inactive,inactive,inactive,inactive,inactive,inactive,inactive,inactive,inactive,inactive,inactive,inactive,inactive,
CC(=O)O[C@]1(C(C)=O)CC[C@H]2[C@@H]3C=C(Cl)C4=CC(=O)CC[C@]4(C)[C@H]3CC[C@@]21C,inactive,26.6 µM (active) and 54.4 µM (active),inactive,,inactive,inactive,,,inactive,inactive,inactive,inactive,,,,,,,inactive,inactive
